# PubChem BioAssay (NCI)
# “And” between values parts separate entries of the source, which are not always exact repeats. Equal entries are not always repeated. Compounds without any hit were thinned out: in the full panel of roughly 79,000, 15% have a hit. Some compounds were tested as several samples or in several runs, with calls that do not always agree. The source made the active and inactive calls. No stated cut-off is given here; in the data, active means growth inhibition above about 70%; inactive means the rest.
# Legend:
# [1] = NCI Yeast Anticancer Drug Screen. Data for the rad50 strain (AID 155);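 further: 0% = growth of vehicle-only cultures of the same strain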; conditions: S. cerevisiae rad50 strain growth inhibition, stronger effect = higher value
# Summary of the method: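 Readout: growth inhibition relative to vehicle-treated cultures. Compound exposure was carried out in a genetically defined yeast strain deficient in DNA damage repair.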
# [2] = NCI Yeast Anticancer Drug Screen. Data for the mec2-1 strain (AID 157); conditions: S. cerevisiae mec2-1 strain, stronger effect = higher value
# Summary of the method: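 Yeast mec2-1 mutant treated with compound. Readout: growth inhibition vs vehicle controls.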
# [3] = NCI Yeast Anticancer Drug Screen. Data for the sgs1 mgt1 strain (AID 161);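 further: 0% = growth of cultures given vehicle only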; conditions: S. cerevisiae sgs1 mgt1 strain, stronger effect = higher value
# Summary of the method: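 Genetically altered yeast, compound exposure, growth inhibition relative to vehicle.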
# [4] = NCI Yeast Anticancer Drug Screen. Data for the cln2 rad14 strain (AID 165);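 further: 0% = growth equal to vehicle treated cultures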; conditions: S. cerevisiae cln2 rad14 strain, stronger effect = higher value
# Summary of the method: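 cln2 rad14 yeast strain; compound exposure; growth inhibition read vs vehicle controls.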
# [5] = NCI Yeast Anticancer Drug Screen. Data for the bub3 strain (AID 167); conditions: S. cerevisiae bub3 mutant strain, stronger effect = higher value
# Summary of the method: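 Readout: yeast growth inhibition, expressed relative to vehicle-only wells. The test organism is a mutant strain from a panel with lesions in DNA repair or checkpoint genes.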
# [6] = NCI Yeast Anticancer Drug Screen. Data for the mlh1 rad18 strain (AID 175); conditions: S. cerevisiae mlh1 rad18 strain growth inhibition, stronger effect = higher value
# Summary of the method: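 Yeast w/ defined DNA-repair lesions; compound exposure; growth vs vehicle controls → % inhibition.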
# [7] = NCI Yeast Anticancer Drug Screen. Data for the wt2 strain (AID 169);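 further: 0% = growth of vehicle-treated yeast cultures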; conditions: S. cerevisiae wt2 strain growth inhibition, stronger effect = higher value
# Summary of the method: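 Read-out: growth inhibition versus vehicle-treated control cultures after compound exposure of the yeast strain.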
# [8] = at 5.0 µM (retest, dose inferred, filed as 0.5)
# [9] = at 50.0 µM (retest, dose inferred, filed as 5.0)
compound,measurement,setting,value
O=C1CSC(=S)N1c1ccc(F)c(F)c1,growth inhibition,[1]; [8],4% (inactive)
same,growth inhibition,[1]; [9],90% (active)
same,growth inhibition,[1]; at 50.0 µM,97.5% (active)
same,growth inhibition,[2]; [8],-12% (inactive)
same,growth inhibition,[2]; [9],95% (active)
same,growth inhibition,[2]; at 50.0 µM,97.2% (active)
same,growth inhibition,[3]; [8],4% (inactive)
same,growth inhibition,[3]; [9],94% (active)
same,growth inhibition,[3]; at 50.0 µM,97% (active)
same,growth inhibition,[4]; [8],-3% (inactive)
same,growth inhibition,[4]; [9],43% (inactive)
same,growth inhibition,[4]; at 50.0 µM,86.2% (active)
same,growth inhibition,[5]; [8],0% (inactive)
same,growth inhibition,[5]; [9],92% (active)
same,growth inhibition,[5]; at 50.0 µM,96.3% (active)
CCCCCCCCCCS(=O)CC(CO)NC(=O)/C=C/c1c(C)[nH]c(=O)[nH]c1=O (stereo not given),growth inhibition,[1]; [8],35% (inactive)
same,growth inhibition,[1]; [9],93% (active)
same,growth inhibition,[1]; at 50.0 µM,86.2% (active)
same,growth inhibition,[2]; [8],20% (inactive)
same,growth inhibition,[2]; [9],94% (active)
same,growth inhibition,[2]; at 50.0 µM,89.8% (active)
same,growth inhibition,[3]; [8],68% (inactive)
same,growth inhibition,[3]; [9],98% (active)
same,growth inhibition,[3]; at 50.0 µM,88.7% (active)
same,growth inhibition,[4]; [8],34% (inactive)
same,growth inhibition,[4]; [9],89% (active)
same,growth inhibition,[4]; at 50.0 µM,84.2% (active)
same,growth inhibition,[5]; [8],50% (inactive)
same,growth inhibition,[5]; [9],96% (active)
same,growth inhibition,[5]; at 50.0 µM,88.3% (active)
same,growth inhibition,[6]; [8],53% (inactive)
same,growth inhibition,[6]; [9],92% (active)
CCSC1=C(C)C(=O)c2ccccc2C1=O,growth inhibition,[1]; [8],35% (inactive)
same,growth inhibition,[1]; [9],99% (active)
same,growth inhibition,[1]; at 50.0 µM,70.1% (active)
same,growth inhibition,[2]; [8],32% (inactive)
same,growth inhibition,[2]; [9],99% (active)
same,growth inhibition,[2]; at 50.0 µM,50.1% (inactive)
same,growth inhibition,[3]; [8],7% (inactive)
same,growth inhibition,[3]; [9],26% (inactive)
same,growth inhibition,[3]; at 50.0 µM,74.2% (active)
same,growth inhibition,[4]; [8],44% (inactive)
same,growth inhibition,[4]; [9],34% (inactive)
same,growth inhibition,[4]; at 50.0 µM,41.9% (inactive)
same,growth inhibition,[5]; [8],-6% (inactive)
same,growth inhibition,[5]; [9],36% (inactive)
same,growth inhibition,[5]; at 50.0 µM,77.2% (active)
same,growth inhibition,[7]; at 1.2 µM,18% (inactive)
same,growth inhibition,[7]; at 3.7 µM,11% (inactive)
same,growth inhibition,[7]; at 11.0 µM,6% (inactive)
same,growth inhibition,[7]; at 33.0 µM,20% (inactive)
same,growth inhibition,[7]; at 100.0 µM,98% (active)
same,growth inhibition,[6]; [8],11% (inactive)
same,growth inhibition,[6]; [9],62% (inactive)
same,growth inhibition,[6]; at 50.0 µM,55% (inactive)
Cc1cc(NS(=O)(=O)c2ccc(N=Nc3cc(N=Nc4ccc(S(=O)(=O)Nc5cc(C)nc(C)n5)cc4)c4c(NC(=O)C(Cl)Cl)cccc4c3OC(=O)C(Cl)Cl)cc2)nc(C)n1 (tested in a mixture with another compound),growth inhibition,[1]; [8],16% (inactive)
same,growth inhibition,[1]; [9],76% (active)
same,growth inhibition,[1]; at 50.0 µM,29.9% (inactive) and 73.2% (active)
same,growth inhibition,[2]; [8],15% (inactive)
same,growth inhibition,[2]; [9],92% (active)
same,growth inhibition,[2]; at 50.0 µM,-17.1% (inactive) and 81.5% (active)
same,growth inhibition,[3]; [8],8% (inactive)
same,growth inhibition,[3]; [9],79% (active)
same,growth inhibition,[3]; at 50.0 µM,-23.1% (inactive) and 69.2% (inactive)
same,growth inhibition,[4]; [8],16% (inactive)
same,growth inhibition,[4]; [9],80% (active)
same,growth inhibition,[4]; at 50.0 µM,-3.85% (inactive) and 41.8% (inactive)
same,growth inhibition,[5]; [8],21% (inactive)
same,growth inhibition,[5]; [9],90% (active)
same,growth inhibition,[5]; at 50.0 µM,-21.5% (inactive) and 77.2% (active)
